High-throughput results (PubChem BioAssay)
ZTA DNA inh: counter-screen for EBNA-1 inhibitors: inhibitors of Epstein-Barr virus ZTA; P03206; ZTA-DNA binding, fluorescence polarization; inhibition, % at 11 µM; 320,000 compounds, 0.15% hits; AID 2234; in the data active means inhibition above about 33%
Target sequence (P03206 whole entry, looked up): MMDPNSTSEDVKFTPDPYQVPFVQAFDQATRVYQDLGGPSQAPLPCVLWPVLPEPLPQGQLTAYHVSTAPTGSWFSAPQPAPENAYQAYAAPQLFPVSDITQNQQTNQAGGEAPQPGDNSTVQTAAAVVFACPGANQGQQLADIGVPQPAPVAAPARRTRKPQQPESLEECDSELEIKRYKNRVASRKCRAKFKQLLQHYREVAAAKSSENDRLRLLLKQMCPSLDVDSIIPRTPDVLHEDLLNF
PP1 counter: PP1-alpha phosphatase inhibitors, primary screen, counter-screen for PP5 inhibitor project, biochemical, fluorescence, OMFP substrate, single point. Serine/threonine-protein phosphatase PP1-alpha catalytic subunit (Homo sapiens), P62136. purified PP1alpha. inhibition, % at 6.7 µM. 320,000 compounds, 0.9% hits;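 active means inhibition above the mean inhibition of all tested compounds plus 3 SD, computed separately for each screening campaign, cut at about 15% in these data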
Target sequence (P62136 whole entry, looked up): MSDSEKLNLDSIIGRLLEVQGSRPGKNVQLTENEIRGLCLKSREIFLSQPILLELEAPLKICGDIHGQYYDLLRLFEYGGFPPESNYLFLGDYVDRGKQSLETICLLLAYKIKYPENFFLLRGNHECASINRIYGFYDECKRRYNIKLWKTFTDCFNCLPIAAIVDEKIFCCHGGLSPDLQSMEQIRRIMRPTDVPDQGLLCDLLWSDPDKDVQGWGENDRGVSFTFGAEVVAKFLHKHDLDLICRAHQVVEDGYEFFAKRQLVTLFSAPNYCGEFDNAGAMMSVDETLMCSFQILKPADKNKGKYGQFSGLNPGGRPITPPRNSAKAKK
EBNA-1 inh: EBNA-1 DNA-binding inhibitors, primary screen, biochemical, fluorescence polarization; 300,000 compounds, 0.34% hits; inhibition, % at 14.8 µM; in the data active means inhibition above about 28%
PP5 inh: PP5 phosphatase inhibitors, primary screen, biochemical, fluorescence; Serine/threonine-protein phosphatase 5 (Homo sapiens), P53041; purified PP5c, OMFP substrate fluorescence; inhibition, % at 6.7 µM; 320,000 compounds, 0.18% hits; AID 1987, 2009;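 active means inhibition above the campaign's mean inhibition across all tested compounds plus 3 SD, cut at about 9.5% in these data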;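 further: 0% = DMSO only and 100% = 100 µM cantharidin control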
MsrA act: bovine MsrA enzyme activators, primary screen, biochemical, absorbance, HTS. purified bovine MsrA, absorbance read-out. activation, % at 10.6 µM. 360,000 compounds, 0.3% hits. Methionine sulfoxide reductase A (Bos taurus). AID 602163, 2012; in the data active means activation above about 7.5%;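 further: 0% = vehicle and 100% = reference activator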
MsrA inhibitor: bovine MsrA enzyme inhibitors, primary screen, biochemical, absorbance, HTS; AID 651718, 2012; 360,000 compounds, 0.75% hits; inhibition, % at 15.5 µM; Methionine sulfoxide reductase A (Bos taurus); purified bovine MsrA, absorbance read-out; in the data active means inhibition above about 4.5%;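 further: 0% = vehicle wells with enzyme and 100% = reference inhibitor wells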
EBNA-1 inh conf: EBNA-1 DNA-binding inhibitors, retest, confirmation, biochemical, fluorescence polarization, triplicate. shares compounds with EBNA-1 inh. Recombinant EBNA-1 DBD, Cy5-DNA fluorescence polarization. inhibition, % at 14.8 µM. 830 compounds, 35% hits. AID 2292, 2010;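 active means mean inhibition across replicates above a set limit taken from the earlier primary screen, cut at about 28% in these data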;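 further: plate controls were EBNA-1 protein with DMSO for no effect and wells lacking EBNA-1 for full effect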
ZTA DNA inh trip: EBV Zta DNA binding inhibitors, counter-screen for EBNA-1 inhibitor project, biochemical, fluorescence polarization, triplicate. shares compounds with EBNA-1 inh. Zta-ZRE DNA binding, Cy5 fluorescence polarization. inhibition, % at 11.1 µM. 830 tested, under 10 active. AID 2328, 2010;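 active means mean inhibition over triplicates above a set limit taken from the primary EBNA-1 screen, cut at about 37% in these data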;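 further: purified full length Zta protein with Cy5 labeled ZRE DNA probe; 0% = Zta with DMSO and 100% = wells lacking Zta protein; inhibitors lower polarization by freeing the labeled DNA probe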
The depositor's hits bear a star. Hits are enriched below; roughly 2.3% of the tested compounds scored in any of these assays.

`COc1cc(C2c3c(-c4cc(Cl)c(C)cc4O)n[nH]c3C(=O)N2Cc2cccnc2)ccc1O` (stereo unspecified) gave ZTA DNA inh -14, PP1 counter 10, EBNA-1 inh -5, PP5 inh 4, MsrA act -1 and MsrA inhibitor 0.
Screening Cc1cc2nc(-c3ccc(SCC(=O)NC(C)C)nc3)[nH]c2cc1C returned ZTA DNA inh -8, PP1 counter -1, EBNA-1 inh 6 and PP5 inh 1.
CCCC#C/C(CCC)=C1\c2ccccc2C(=O)N1c1ccccc1 was read as MsrA inhibitor 0.
CN(CC(=O)Nc1ccccc1Cl)C(=O)CN1C(=O)C2CC=CCC2C1=O (stereo unspecified) was read as MsrA act -6 and MsrA inhibitor 1.
`CCCOC(=O)c1ccc(NC(=O)c2ccccc2OC)cc1` gave ZTA DNA inh -5, PP1 counter -4, EBNA-1 inh -6, PP5 inh 2, MsrA act -2 and MsrA inhibitor -1.
CCn1c(O)c(/C=C2\C=Nc3ccccc32)sc1=O was read as ZTA DNA inh -7, PP1 counter -1, EBNA-1 inh 28*, PP5 inh 0, MsrA act 1, MsrA inhibitor 0, EBNA-1 inh conf 14 and ZTA DNA inh trip 9.
COc1ccccc1NC(=O)c1ccccc1C(=O)O was read as ZTA DNA inh -14, PP1 counter 0, EBNA-1 inh 8, PP5 inh -1, MsrA act 0 and MsrA inhibitor 1.
`O=C(CN1CCCCCC1)N/N=C/c1ccc2ccccc2c1` gave MsrA act -2 and MsrA inhibitor 0.
Screening CC(C(=O)NCc1ccccc1)N1CCN(c2ccc(F)cc2)CC1 (stereo unspecified) returned ZTA DNA inh -7, PP1 counter 5, EBNA-1 inh 1, PP5 inh 2, MsrA act 1 and MsrA inhibitor 0.
Screening CC1(c2ccccc2)NC(=O)N(CCN2C(=O)c3ccccc3C2=O)C1=O (stereo unspecified) returned ZTA DNA inh 0, PP1 counter -1, EBNA-1 inh 59*, PP5 inh 0, MsrA act -2, MsrA inhibitor 0, EBNA-1 inh conf 1 and ZTA DNA inh trip -1.
For Cc1cc(C(=O)N/N=C/c2ccc(-c3cccc(Br)c3)o2)n[nH]1 the results were ZTA DNA inh -1, PP1 counter 0, EBNA-1 inh 35*, PP5 inh 1, MsrA act -5, MsrA inhibitor 3, EBNA-1 inh conf 16 and ZTA DNA inh trip 17.
For COc1ccc(-n2c(SCC(=O)Nc3ccccc3)nnc2-c2ccc(NS(=O)(=O)c3ccc(C)cc3)cc2)cc1 the results were ZTA DNA inh -3, PP1 counter 5, EBNA-1 inh 71*, PP5 inh 3, MsrA act -1, MsrA inhibitor 0, EBNA-1 inh conf 28* and ZTA DNA inh trip 1.
Screening Nc1c(C(=O)Nc2ccccc2)sc2nc(-c3ccco3)ccc12 returned ZTA DNA inh 19, PP1 counter 0, EBNA-1 inh 54*, PP5 inh 2, MsrA act 0, MsrA inhibitor 2, EBNA-1 inh conf 59* and ZTA DNA inh trip 11.
For CC(=O)C1=C(O)C(=O)N(c2ccc(S(=O)(=O)Nc3nccs3)cc2)C1c1ccc(F)cc1 (stereo unspecified) the results were ZTA DNA inh -15, PP1 counter 5, EBNA-1 inh -2, PP5 inh -1, MsrA act -4 and MsrA inhibitor 2.
For COc1ccccc1NC(=O)c1c(N=Cc2c(O)ccc3ccccc23)cnn1C the results were ZTA DNA inh 8, PP1 counter -2, EBNA-1 inh 39*, PP5 inh 3, MsrA act -7, MsrA inhibitor 1, EBNA-1 inh conf 9 and ZTA DNA inh trip 2.
Cc1cc(C)cc(C(=O)Nn2cnnc2)c1 was read as ZTA DNA inh -2, PP1 counter 0, EBNA-1 inh -22, PP5 inh 0, MsrA act -1 and MsrA inhibitor 1.
CCCN1C(=O)C(NC(C)=O)c2ccccc21 (stereo unspecified) was read as ZTA DNA inh 19, PP1 counter -1, EBNA-1 inh 16, PP5 inh -1, MsrA act -2 and MsrA inhibitor -1.
`CCOc1ccc(C2C(C(=O)c3ccc(C)o3)=C(O)C(=O)N2c2cc(C)on2)cc1OC` (stereo unspecified) gave ZTA DNA inh -10, PP1 counter 9, EBNA-1 inh -6, PP5 inh 0, MsrA act 2 and MsrA inhibitor 2.
For COCc1[nH]nc2c1C(c1ccc(C)cc1)NC2=O (stereo unspecified) the results were MsrA inhibitor 0.
`CC1(C)CC(N2CCN(Cc3ccccc3)CC2)=CC(=[N+]2CCCCC2)C1` gave ZTA DNA inh -7, PP1 counter -2, EBNA-1 inh -2, PP5 inh 0, MsrA act -12 and MsrA inhibitor 4.
CC(NC(=O)COc1ccc(/C=N/NC(=O)C(=O)Nc2ccccc2Br)cc1)c1ccccc1 (stereo unspecified) was read as ZTA DNA inh -10, PP1 counter -4, EBNA-1 inh 34*, PP5 inh -1, MsrA act 2, MsrA inhibitor 1, EBNA-1 inh conf 50* and ZTA DNA inh trip 9.
`Cc1cccc(C)c1NC(=O)COc1ccc2c(C)c(Cc3ccccc3)c(=O)oc2c1` gave ZTA DNA inh 11, PP1 counter 0, EBNA-1 inh 68*, PP5 inh -3, MsrA act -10, MsrA inhibitor 0, EBNA-1 inh conf 7 and ZTA DNA inh trip -5.
For Nc1ccn([C@@H]2O[C@H](C(=O)N3CCN(C(=O)C(F)(F)F)CC3)[C@@H](O)[C@H]2O)c(=O)n1 the results were MsrA inhibitor 0.
`COCc1cc(N2CCNC[C@H]2C)ccc1N1C[C@@H](C)O[C@@H](C)C1` gave MsrA inhibitor -1.
